The structures appear in SMILES notation.

Assay [1] deals with Vero E6 infected with SARS-CoV-2. The assay can be described thus: morphology score (similarity to uninfected cells); higher = more like uninfected cells. Conditions: 24 h.
The test system is the same in assay [2]. Nature of the assay: SARS-CoV-2 infection rate relative to infected DMSO; higher = more infection, active = 60 or less. Conditions: 24 h.

As to `Cn1c(=O)cnn(CCCCN2CCN(c3ncccn3)CC2)c1=O` (10 µM), the morphology score in assay [1] was -0.0383. For the same molecule, the SARS-CoV-2 infection rate in assay [2] is 115% (inactive).
In the same order, the values of `Cc1c(Cl)c(C)[n+]([O-])c(Cl)c1-c1noc(-c2cc(O)c(O)c([N+](=O)[O-])c2)n1` [opicapone] (10 µM) are 0.125 and 102% (inactive).
In the same order, the values of `CC(C)(Oc1ccc(Cl)cc1)C(=O)N1CSCC1C(=O)O` (stereo not given) [timofibrate] (10 µM) are 0.0255 and 106% (inactive).
In assay [1], `COc1ccc(CCC(=O)Nc2nc3ccc(Cl)cc3s2)cc1OC` (10 µM) returned a morphology score of 0.197. Moreover, the SARS-CoV-2 infection rate in assay [2] is 100% (inactive).
Regarding `CCCC(C)(COC(N)=O)COC(=O)NC(C)C` (stereo not given) (10 µM), in assay [1], the morphology score was -0.33. Moreover, the SARS-CoV-2 infection rate in assay [2] is 116% (inactive).
`Nc1nc(=O)c(Br)c(-c2ccccc2)[nH]1` [bropirimine] (10 µM) came in with a morphology score in assay [1] of 0.109. Further, the SARS-CoV-2 infection rate in assay [2] is 99.5% (inactive).
In the same order, the values of `COc1cc(NC(=O)Nc2cccc(CNC(=O)O[C@H]3CCOC3)c2)ccc1-c1cnco1` [merimepodib] (10 µM) are 0.447 and 62.5% (inactive).
The corresponding values for `CN(C)c1ccc(C(=C2C=CC(=[N+](C)C)C=C2)c2ccc(N(C)C)cc2)cc1` [crystal-violet] (10 µM) are -0.0788 and 114% (inactive).
In the same order, the values of `CCn1c(=O)c2c(nc(/C=C/c3ccc(OC)c(OC)c3)n2C)n(CC)c1=O` [istradefylline] (10 µM) are 0.157 and 108% (inactive).
For the molecule `COCCCN1CCC(NC(=O)c2cc(Cl)c(N)c3c2OCC3)CC1` [prucalopride] (10 µM), the morphology score in assay [1] came out at 0.0302. The SARS-CoV-2 infection rate in assay [2] is 109% (inactive).
In the same order, the values of `C[N+]1(C)CCc2cc3c(cc2[C@H]1[C@@H]1OC(=O)c2c1ccc1c2OCO1)OCO3` [bicuculline-methochloride-(-)] (10 µM) are -0.156 and 110% (inactive).
In the same order, the values of `COC1(C2=NCCN2)COc2ccccc2O1` (stereo not given) (10 µM) are 0.0681 and 92.5% (inactive).
The corresponding values for `COc1cc(C(=O)NC2CCN(C)CC2)c(F)cc1Nc1ncc2c(n1)N(C1CCCC1)CC(F)(F)C(=O)N2C` (0.833333 µM) are -0.193 and 100% (inactive).
`OC(CCN1CCCCC1)(c1ccccc1)C1CC2C=CC1C2` (stereo not given) [biperiden] (10 µM) registered a morphology score in assay [1] of 0.48. Further, the SARS-CoV-2 infection rate in assay [2] was 75.5% (inactive).
The molecule `CN1C[C@H](CNC(=O)OCc2ccccc2)C[C@@H]2c3cccc4c3c(cn4C)C[C@H]21` [metergoline] (10 µM) registered a morphology score in assay [1] of 0.164. In addition, in assay [2], the SARS-CoV-2 infection rate was 97.5% (inactive).
Regarding `Cc1cccc(NC(=O)CN2CCC(c3ccccn3)CC2)c1` (10 µM), in assay [1], the morphology score is -0.0959. Also, the SARS-CoV-2 infection rate in assay [2] is 108% (inactive).
The corresponding values for `CCCN1CCCC(c2cccc(O)c2)C1` (stereo in doubt) [preclamol] (10 µM) are -0.1 and 114% (inactive).
The corresponding values for `CN1[C@@H]2C[C@@H](O)C[C@H]1[C@@H]1O[C@@H]12` [scopine] (10 µM) are 0.146 and 93.5% (inactive).
The corresponding values for `C/C1=C/C[C@@H](/C(C)=C/c2csc(C)n2)OC(=O)C[C@H](O)C(C)(C)C(=O)[C@H](C)[C@@H](O)[C@@H](C)CCC1` [epothilone-D] (0.833333 µM) are -0.105 and 107% (inactive).
As to `CN1C(=O)c2c(nn(Cc3ccc(-c4cccc(F)n4)cc3)c2Nc2ccccc2)N2C1=N[C@@H]1CCC[C@@H]12` (10 µM), the morphology score in assay [1] amounted to 0.38. For the same molecule, in assay [2], the SARS-CoV-2 infection rate was 105% (inactive).
In the same order, the values of `Fc1ccc(C(c2ccc(F)cc2)N2CCN(C/C=C/c3ccccc3)CC2)cc1` [flunarizine] (10 µM) are 0.364 and 69.5% (inactive).
`CC1(C)S[C@@H]2[C@H](NC(=O)COc3ccccc3)C(=O)N2[C@H]1C(=O)O` [penicillin-v-potassium] (10 µM): the morphology score in assay [1] was -0.0155. Besides, the SARS-CoV-2 infection rate in assay [2] was 116% (inactive).
The corresponding values for `Ic1cc(-c2ccccc2)ncn1` [4-iodo-6-phenylpyrimidine] (10 µM) are 0.254 and 81.5% (inactive).
Molecule `O=C1c2ccccc2C(=O)C1c1ccc(Cl)cc1` [chlorindione] (10 µM) showed a morphology score in assay [1] of 0.011. The SARS-CoV-2 infection rate in assay [2] is 102% (inactive).
As to `COc1c(O)cc2c(c1O)[C@@H]1O[C@H](CO)[C@@H](O)[C@H](O)[C@H]1OC2=O` [bergenin] (10 µM), in assay [1], the morphology score was determined as 0.087. Also, in assay [2], the SARS-CoV-2 infection rate was 96% (inactive).
The corresponding values for `CC(=O)[C@H]1CC[C@H]2[C@@H]3CC[C@H]4C[C@H](O)CC[C@]4(C)[C@H]3C(=O)C[C@]12C` [alfaxalone] (10 µM) are -0.0143 and 112% (inactive).
The corresponding values for `C[N+](C)(C)CC(=O)O` [betaine] (10 µM) are 0.11 and 102% (inactive).
In the same order, the values of `COc1cc2c(Nc3ccc(NC(=O)c4ccccc4)cc3)ncnc2cc1OCCCN1CCOCC1` (10 µM) are -0.13 and 108% (inactive).
In assay [1], `O=C(CCBr)N1CCN(C(=O)CCBr)CC1` [pipobroman] (10 µM) returned a morphology score of 0.23. For the same molecule, the SARS-CoV-2 infection rate in assay [2] was 98.5% (inactive).
Turning to `C=C[C@]1(C)CC[C@@H](C(=C)C)C[C@H]1C(=C)C` [beta-elemene] (10 µM), the morphology score in assay [1] is -0.205. Moreover, in assay [2], the SARS-CoV-2 infection rate was 111% (inactive).

(Values after the supplement of paper PMC13380429.)
